The values below come from ChEMBL document CHEMBL1157539, “Thousands of chemical starting points for antimalarial lead identification” (Nature, 2010).

As a reminder, the Inhibition is the percentage by which the read-out fell short of the control. A higher Inhibition goes with a strong effect.

One test relates to Plasmodium falciparum. Description: GSK_TCMDC: Inhibition of Plasmodium falciparum 3D7 in whole red blood cells, using parasite LDH activity as an index of growth. Test compounds present at 2uM. The format is functional.
In turn, `CCOc1cc(-c2nnc3[nH]c(=O)n(C)c(=O)c3n2)ccc1OC(C)C` had an Inhibition of 97%.

`CC(C)C(=O)NC(c1ccc(N(C)C)cc1)c1cc(Cl)c2cccnc2c1O` (stereo not drawn) had an Inhibition of 87%.

The molecule `CCCN1CCN(c2ccc(NS(=O)(=O)c3ccc(C(=O)Nc4ccc(Cl)cc4)cc3)cc2)CC1.O=C(O)C(F)(F)F` registered an Inhibition of 100%.

Molecule `CCN(CC(C)O)C(=O)c1ccc(-c2ccc(-c3nc4cccc(C)c4[nH]3)cc2)cc1` (stereo not drawn) returned an Inhibition of 94%.

On to `Cc1c(N)ccc2[nH]c(-c3ccc(N)cc3)nc12`, for which the Inhibition is recorded as 97%.

As for `CCCc1cc(Cc2cnc(N)nc2N)ccc1OCCCCCC(=O)OCC`, the Inhibition is 97%.

Take `CC(C)c1ccc(NC(=O)NCC2CCCN(CCCCCNC(=O)/C=C/c3ccc(Cl)c(Cl)c3)C2)cc1` (stereo not drawn): the Inhibition is recorded as 98%.

With `Cc1[nH]c(C)c(Cc2ccc(Oc3ccc(OC(F)(F)F)cc3)cc2)c(=O)c1Br`, the Inhibition stood at 96%.

Molecule `CCCN1CCC(NCc2cn(C)nc2-c2ccc(Oc3ccccc3)cc2)CC1` yielded an Inhibition of 88%.

Consider `CC(=O)Nc1ccc(C(=O)Nc2ccc(-c3cccc(-c4nc5cc(F)ccc5[nH]4)c3)cc2)cn1`, for which the Inhibition is recorded as 100%.

As for `COc1cccc(CN2CCC(N3CCc4cc(NC(=O)c5cc(C)on5)ccc43)C2)c1OC` (stereo not drawn), the Inhibition worked out at 93%.

Molecule `Cc1ccc(Sc2ccc(NC(=O)CN3CCN(C(=O)c4ccco4)CC3)cc2)cc1C` gave an Inhibition of 92%.

For `O=C(Nc1ccc(Cl)cc1)Nc1ccc2nonc2c1`, the Inhibition was 94%.

`O=C(NCCCCN1CCC(c2ccc3ccccc3c2)CC1)c1ccc(NC(=O)c2ccc(Cl)cc2)cc1`: the Inhibition was determined as 100%.

With `CC(=O)NC1=NC(C)(C)N(OCc2ccc(Cl)c(Cl)c2)C(NC(C)=O)=N1`, the Inhibition is 94%.

`CN(C)c1ccc(CN2CCC(CNC(=O)c3cc(-c4cccc(C(F)(F)F)c4)cs3)C2)cc1.O=C(O)C(F)(F)F` (stereo not drawn) showed an Inhibition of 96%.

On to `Clc1cc(Nc2ncnc3sc(C#C[C@H]4CCCN4)cc23)ccc1OCc1cccnc1Cl.O=C(O)C(F)(F)F`, for which the Inhibition is given as 100%.

`CC(C)C[C@H](NC(=O)c1cc2ccccc2s1)C(=O)N[C@H]1CCN(Cc2ccc(OC3CCN(C)C3)c(Cl)c2)C1.O=C(O)C(F)(F)F` (stereo partly drawn): the Inhibition was 97%.

The molecule `Cl.O=[N+]([O-])c1ccc(-c2nc3cc(C4=NC5CCCCC5N4)ccc3[nH]2)cc1` (stereo not drawn) came in with an Inhibition of 100%.

Molecule `CCOc1c(CNCCCNc2cc(O)c3ccccc3n2)cc(Br)cc1OC` had an Inhibition of 80%.

Molecule `COc1cccc2sc(N3CCN(C(=O)c4ccc([N+](=O)[O-])o4)CC3)nc12` registered an Inhibition of 95%.

In the case of `Cl.O=C(CCCCCCc1ccccc1)Nc1ccc2nc3c(c(NCc4ccccc4)c2c1)CCCC3`, the Inhibition is 100%.

`CCCCCCNC(=O)C1Cc2c([nH]c3ccc(Br)cc23)C2(CCN(CCc3ccccc3)CC2)N1` (stereo not drawn) registered an Inhibition of 100%.

The molecule `CCC(C)NC(=O)CN1CN(c2ccccc2)C2(CCN(C(=O)c3ccc(C(C)(C)C)cc3)CC2)C1=O` (stereo not drawn) had an Inhibition of 100%.

Regarding `O=C(NCc1cccc2ccccc12)C(c1cc2ccccc2o1)N1CCN(C(c2ccccc2)c2ccccc2)CC1` (stereo not drawn), the Inhibition is 99%.

`Cc1cc(N2CCC(NS(=O)(=O)c3ccc(F)cc3)CC2)nc(Nc2cccc(C#N)c2)n1.O=C(O)C(F)(F)F`: the Inhibition came out at 97%.

As for `CC(=O)N1N=C(c2cccs2)Sc2c1nc(-c1ccc(Cl)cc1)n2C(C)=O`, the Inhibition is reported as 99%.

In the case of `CN(C)CCOc1ccc(N2CCN(CCCCNC(=O)c3ccc(/C=C/c4cc(Cl)cc(Cl)c4)cc3)CC2)cc1`, the Inhibition is reported as 98%.

The subject of the next test is Plasmodium falciparum. The test is described as follows: GSK_TCMDC: Inhibition of Plasmodium falciparum Dd2 in whole red blood cells, using parasite LDH activity as an index of growth. Test compounds present at 2uM. It is filed as functional.
`CCCNC(=O)c1cncc(-c2cccc(CNC3Cc4ccccc4C3)c2)c1.O=C(O)C(F)(F)F` showed an Inhibition of 2%.

`C#CCN(Cc1cc2c(=O)[nH]c(N)nc2cc1C)c1ccc(C(=O)N[C@@H](CCC(=O)O)C(=O)O)cc1` showed an Inhibition of 74%.

Consider `Cc1nc2nc(N)nc(N)c2c(C)c1Cc1cccc(C(N)=O)c1.Cl`, for which the Inhibition stood at 0%.

`COc1cc(C2CCN(CCCCNC(=O)c3ccc(NC(=O)c4ccc(Cl)c(Cl)c4)cc3)CC2)ccc1OC(C)C` came in with an Inhibition of 96%.

`COc1cc2c(cc1OCCN1CCC(N3CCCCC3)CC1)N(C(=O)/C=C/c1ccccc1Cl)CC2`: the Inhibition is reported as 41%.

`O=S(=O)(c1ccc(Oc2ccccc2)cc1)N(CCC(O)(C(F)(F)F)C(F)(F)F)Cc1cccc(O)c1` yielded an Inhibition of 99%.

The molecule `CN1CCN(CCCN(Cc2csc(-c3ccc(CNCc4ccccc4)cc3)n2)C(=O)c2cc(F)cc(F)c2)CC1.O=C(O)C(F)(F)F` came in with an Inhibition of 53%.

Molecule `CS(=O)(=O)N(c1cccc(F)c1)c1cc(C(=O)N[C@@H](Cc2ccccc2)[C@H](O)CNCc2cccc(C(F)(F)F)c2)cc(N2CCCC2=O)c1.O=CO` showed an Inhibition of 92%.

The molecule `CC(C)(C)OC(=O)C1CCCN(Cc2ccc(-c3cccc(-c4nc5ccccc5[nH]4)c3)cc2)C1.O=C(O)C(F)(F)F` (stereo not drawn) displayed an Inhibition of 27%.

`COc1ccc2ccc(OC)c(CNCCCCCCNCc3c(OC)ccc4ccc(OC)cc34)c2c1.CS(=O)(=O)O` registered an Inhibition of 32%.

Take `CN(C)CCOc1ccc(-c2cc(-c3ccc(Cl)c(O)c3)c(-c3ccnc(N)n3)o2)cc1`: the Inhibition stood at 95%.

In turn, `CCOC(=O)CCCc1cc(NC2CCN(C)CC2)nc(Nc2ccc(C)cc2)n1` yielded an Inhibition of 12%.

In the case of `CCOc1cc(-c2nnc3[nH]c(=O)n(C)c(=O)c3n2)ccc1OC(C)C`, the Inhibition is 86%.

`CC(C)C(=O)NC(c1ccc(N(C)C)cc1)c1cc(Cl)c2cccnc2c1O` (stereo not drawn): the Inhibition is given as 64%.

`CCCN1CCN(c2ccc(NS(=O)(=O)c3ccc(C(=O)Nc4ccc(Cl)cc4)cc3)cc2)CC1.O=C(O)C(F)(F)F` showed an Inhibition of 50%.

In the case of `CCN(CC(C)O)C(=O)c1ccc(-c2ccc(-c3nc4cccc(C)c4[nH]3)cc2)cc1` (stereo not drawn), the Inhibition was determined as 13%.

`Cc1c(N)ccc2[nH]c(-c3ccc(N)cc3)nc12`: the Inhibition is recorded as 40%.

Turning to `CCCc1cc(Cc2cnc(N)nc2N)ccc1OCCCCCC(=O)OCC`, the Inhibition stood at 1%.

On to `CC(C)c1ccc(NC(=O)NCC2CCCN(CCCCCNC(=O)/C=C/c3ccc(Cl)c(Cl)c3)C2)cc1` (stereo not drawn), for which the Inhibition is 6%.

`Cc1[nH]c(C)c(Cc2ccc(Oc3ccc(OC(F)(F)F)cc3)cc2)c(=O)c1Br` showed an Inhibition of 87%.

Take `CCCN1CCC(NCc2cn(C)nc2-c2ccc(Oc3ccccc3)cc2)CC1`: the Inhibition was 44%.

With `CC(=O)Nc1ccc(C(=O)Nc2ccc(-c3cccc(-c4nc5cc(F)ccc5[nH]4)c3)cc2)cn1`, the Inhibition stood at 84%.

The molecule `COc1cccc(CN2CCC(N3CCc4cc(NC(=O)c5cc(C)on5)ccc43)C2)c1OC` (stereo not drawn) showed an Inhibition of 92%.

`Cc1ccc(Sc2ccc(NC(=O)CN3CCN(C(=O)c4ccco4)CC3)cc2)cc1C` came in with an Inhibition of 84%.

Consider `O=C(Nc1ccc(Cl)cc1)Nc1ccc2nonc2c1`, for which the Inhibition amounted to 77%.

The molecule `O=C(NCCCCN1CCC(c2ccc3ccccc3c2)CC1)c1ccc(NC(=O)c2ccc(Cl)cc2)cc1` returned an Inhibition of 93%.

For `CC(=O)NC1=NC(C)(C)N(OCc2ccc(Cl)c(Cl)c2)C(NC(C)=O)=N1`, the Inhibition was determined as 97%.

In turn, `CN(C)c1ccc(CN2CCC(CNC(=O)c3cc(-c4cccc(C(F)(F)F)c4)cs3)C2)cc1.O=C(O)C(F)(F)F` (stereo not drawn) showed an Inhibition of 34%.

For `Clc1cc(Nc2ncnc3sc(C#C[C@H]4CCCN4)cc23)ccc1OCc1cccnc1Cl.O=C(O)C(F)(F)F`, the Inhibition is recorded as 93%.

`CC(C)C[C@H](NC(=O)c1cc2ccccc2s1)C(=O)N[C@H]1CCN(Cc2ccc(OC3CCN(C)C3)c(Cl)c2)C1.O=C(O)C(F)(F)F` (stereo partly drawn): the Inhibition came to 65%.

As for `Cl.O=[N+]([O-])c1ccc(-c2nc3cc(C4=NC5CCCCC5N4)ccc3[nH]2)cc1` (stereo not drawn), the Inhibition amounted to 30%.

Take `CCOc1c(CNCCCNc2cc(O)c3ccccc3n2)cc(Br)cc1OC`: the Inhibition is 18%.

`COc1cccc2sc(N3CCN(C(=O)c4ccc([N+](=O)[O-])o4)CC3)nc12` gave an Inhibition of 67%.

For the molecule `Cl.O=C(CCCCCCc1ccccc1)Nc1ccc2nc3c(c(NCc4ccccc4)c2c1)CCCC3`, the Inhibition was 98%.

`CCCCCCNC(=O)C1Cc2c([nH]c3ccc(Br)cc23)C2(CCN(CCc3ccccc3)CC2)N1` (stereo not drawn): the Inhibition is 94%.

For `CCC(C)NC(=O)CN1CN(c2ccccc2)C2(CCN(C(=O)c3ccc(C(C)(C)C)cc3)CC2)C1=O` (stereo not drawn), the Inhibition was determined as 100%.

Take `O=C(NCc1cccc2ccccc12)C(c1cc2ccccc2o1)N1CCN(C(c2ccccc2)c2ccccc2)CC1` (stereo not drawn): the Inhibition was found to be 90%.

As to `Cc1cc(N2CCC(NS(=O)(=O)c3ccc(F)cc3)CC2)nc(Nc2cccc(C#N)c2)n1.O=C(O)C(F)(F)F`, the Inhibition is given as 65%.

In turn, `CC(=O)N1N=C(c2cccs2)Sc2c1nc(-c1ccc(Cl)cc1)n2C(C)=O` had an Inhibition of 93%.

`CN(C)CCOc1ccc(N2CCN(CCCCNC(=O)c3ccc(/C=C/c4cc(Cl)cc(Cl)c4)cc3)CC2)cc1`: the Inhibition is given as 84%.
